From PubChem BioAssay AID651819 (National Center for Advancing Translational Sciences (NCATS), 2012)
Hit rate of the full screen: of about 360,000 compounds, about 1,100 (0.31%) were called active. Rule as the data show it: active = activity change below about -30%; inactive = the rest. Only a selection was taken, and actives are over-represented in it overall.

tested on: cytosolic chaperonin (CCT/TRiC complex); experiment: High-Throughput Screening for Modulators of Cytosolic Chaperonin Activity; details: purified chaperonin ATPase assay, HTRF ADP detection, 30 min; hits give low values
From the text: The eukaryotic chaperonin named TRiC (for TCP-1 ring complex), also called CCT (for chaperonin containing TCP1), is an essential and conserved chaperone required for the folding and activation of 10-15% of the proteins encoded by the human genome. […] Despite its central role in cellular folding, little is known about TRiC mechanism and mode of substrate binding. Currently, no specific TRiC inhibitors are available. Given the early promise of other chaperone-directed inhibitors as cancer therapeutics (e.g. HSP90 inhibitors), inhibitors of TRiC activity may also selectively target transformed cells and have potential use as therapeutics for cancer.
To this end, a miniaturized assay was developed to screen against the Molecular Libraries Small Molecule Repository (MLSMR).
NIH Chemical Genomics Center [NCGC]
NIH Molecular Libraries Probe Centers Network [MLPCN]
Assay Submitter (PI): Judith Frydman, Stanford University
1.5 uL/well TRiC enzyme suspended in buffer (30 mM TRIS pH7.4, 100 mM KCl, 5 mM MgCl2, 1 mM DTT) was added with BioRAPTR FRD dispenser at 40 nM or 20 nM (based on the enzymatic activity of used batches) final concentration to a white solid bottom medium binding 1536-well plate (Greiner Bio-One, Monroe, NC), and quickly spanned down. 23 nl/well of compound solutions in DMSO were added with a pintool transfer (Kalypsis, San Diego, CA) at a single 76 uM final concentration. Next, 1.5 µl/well ATP was dispensed with BioraptR at 10 uM final concentration after which the plates were incubated at 37 deg C for 30 min. HTRF(R) Transcreener(R) ADP (Cisbio US, Bedford, MA) detection reagents were prepared accordingly to the protocol and dispensed into the plate (1.5 uL/well each), incubated for 30 min at ambient temperature. Then, the plates were read using Envision reader with excitation at 330nm and emission at 615nm (Eu(3)-Cryptate donor signal) and 665nm (d2 acceptor signal). The ratio of […] was calculated for each well.
% is scaled to controls: 0 for no effect and ±100 for the full control effect.

Q: Which activity change does the source give for `Nc1ccc([N+](=O)[O-])cc1` here?
A: -35.1% (active)

Q: How did the activity change turn out when `O=C1NC(=O)C(C/C=C/c2ccccc2)C(=O)N1` was run?
A: -117% (active)

Q: With `CC(C)(C)c1ccc(OC(=O)N2CCCCC2)cc1` as the compound, how does the activity change read?
A: -0.84% (inactive)

Q: Which activity change does the source give for `O=C1NC(=O)C(Cc2ccccc2)C(=O)N1` here?
A: -0.218% (inactive)

Q: `Cc1ccc(Cn2nnnc2CN2CCC(n3nnc4ccccc43)CC2)cc1` was tested. Which activity change did it give?
A: -0.0525% (inactive)

Q: Which activity change does the source give for `COc1ccc(CCn2c(O)c(C=NC3CC3)c(=O)[nH]c2=O)cc1OC` here?
A: -0.86% (inactive)

Q: For `CC(=O)Cc1ccc(OC(C)C)cc1`, which activity change is on record?
A: -4.19% (inactive)

Q: How did the activity change turn out when `CCOC(=O)c1c(C)c(C(=O)N2CCC3(CC2)OCCO3)c(C)n1CC` was run?
A: -3.47% (inactive)

Q: `COCCNC(=O)CN1C2CCC1CC(O)(c1cccnc1)C2` (stereo not given) was tested. Which activity change did it give?
A: 0.503% (inactive)

Q: With `CSC1=NP(=S)(SC)N(C)c2nc3n(c21)CCC3` (stereo not given) as the compound, how does the activity change read?
A: -0.177% (inactive)
